Test results as given in PubChem BioAssay (Tox21).
Several values for one entry are separate records, joined by “and”; a condition that tells them apart may be missing. Identical values can stand only once. Results filed as inconclusive are left out. A call without a number means that no potency is given here. Where a structure was tested more than once in an assay, its records may differ in their call. Activity calls are given as the source filed them. Unless noted, calls follow the shape of the dose curve; as a rule, active = well fitted curve in the direction sought with a large enough effect in the repeat runs; inconclusive = weak or mixed curves; inactive = no such curve, though single readings can be large; an effect the other way counts as inactive or inconclusive.

Columns and labels:
[1] = qHTS assay to identify small molecule agonists of the hypoxia (HIF-1) signaling pathway - cell viability counter screen (AID 1224844; calls by dose curve; also: nearly all actives have a fitted effect of over 50% in size)
In short: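 Cytotoxicity measured by CellTiter-Glo ATP luminescence in the wells also read for beta-lactamase signal. Cells were HRE-bla ME-180 (2,000/well, 0.5% dialyzed FBS), exposed to compounds for 17 h at 37C.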

[2] = qHTS assay to identify small molecule agonists of H2AX (AID 1224845; active = well fitted activation curve with a large enough effect in the signal ratio in the repeat runs, not every such curve was filed as active; the % refers to the signal ratio)
In short: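 Phospho-H2AX Ser139 measured by HTRF (ex 320 nm; em 665 and 620 nm) after 24 hr antibody incubation. Compounds, 15 concentrations, 0.76% DMSO, were applied to CHO-K1 cells for 3hr at 37C before lysis.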

[3] = qHTS assay to identify small molecule agonists of the hypoxia (HIF-1) signaling pathway (AID 1224846; active = well fitted activation curve with a large enough effect in the signal ratio in the repeat runs, not every such curve was filed as active; the % refers to the signal ratio)
In short: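 Compounds added to ME-180 cells carrying hypoxia-response-element beta-lactamase reporter (0.5% dialyzed FBS, 5 h preplating), 17 h at 37C; agonist activity detected by CCF4-AM B/G FRET read-out.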

[4] = qHTS assay to identify small molecule agonists of H2AX - cell viability counter screen (AID 1224847; calls by dose curve; also: top concentration of the series differs between compounds; nearly all actives have a fitted effect of over 30% in size)
In short: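 Compounds tested at 15 concentrations were incubated 3 hr at 37C with wild-type CHO-K1 cells; cellular ATP-based luminescence (CellTiter-Glo) indicated viability.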

[5] = qHTS assay to identify small molecule antagonists of the estrogen related receptor (ERR) signaling pathway from Tox21 library (AID 1224848); also: nearly all actives have a fitted effect of over 50% in size; also: potency is read from the fitted curve at half-maximal effect
In short: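 ERR cell line, 2,000 cells/well. 6 h settle, then compound (DMSO) added; 18 h at 37 C; ONE-Glo luminescence after 30 min RT.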

[6] = qHTS assay to identify small molecule agonists of the estrogen related receptor (ERR) signaling pathway from Tox21 library (AID 1224849; calls by dose curve; also: nearly all actives have a fitted effect of over 15% in size); conditions: ERR reporter cell line, ONE-Glo luciferase, 18 h
In short: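 Luminescent agonist read-out (One-Glo, 30-minute room-temperature incubation) following 18-hour compound treatment at 37 C of the ERR cell line, which had been plated 6 hours before dosing.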

[7] = qHTS RealTime-Glo MT Cell Viability Assay in HepG2 cells - 24 hour (AID 1224867); also: nearly all actives have a fitted effect of over 50% in size
In short: (§1)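 HepG2 cells (600/well) were dispensed with RealTime-Glo reagents, incubated 5 h at 37 °C, then treated with compounds in DMSO for up to 40 h. Nonlytic NanoLuc luminescence reflecting viable cells was read at each stated time point.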

[8] = qHTS RealTime-Glo MT Cell Viability Assay in HEK293 cells - 32 hour (AID 1224868); also: nearly all actives have a fitted effect of over 50% in size; also: potency is read from the fitted curve at half-maximal effect
In short: (§2)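 HEK293 cells seeded with NanoLuc/prosubstrate reagent, rested 5 h at 37 C, then dosed and kept at 37 C up to 40 h. Nonlytic real-time luminescence from viable cells read at 0, 8, 16, 24, 32 and 40 h.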

[9] = A CellTox Green Cytotoxicity Assay to monitor cytotoxicity in HEK293 cells - 0 hour (AID 1224869); also: nearly all actives have a fitted effect of over 50% in size
In short: (§3)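 Fluorescence from a DNA-binding dye excluded by viable cells was measured repeatedly in the same HEK293 wells (600 cells/well) during continuous compound exposure at 37 C. Each assay gives one read point: 0, 8, 16, 24, 32 or 40 h.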

[10] = qHTS RealTime-Glo MT Cell Viability Assay in HepG2 cells - 40 hour (AID 1224870); also: nearly all actives have a fitted effect of over 50% in size
In short: (§4)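 Real-time viability: cells seeded at 600 per well together with NanoLuc and cell-permeant prosubstrate, compounds added after 5 h incubation. Luminescence tracked at 0, 8, 16, 24, 32 and 40 h of exposure.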

[11] = A CellTox Green Cytotoxicity Assay to monitor cytotoxicity in HEK293 cells - 40 hour (AID 1224871); also: nearly all actives have a fitted effect of over 45% in size
In short: as §3

[12] = qHTS RealTime-Glo MT Cell Viability Assay in HEK293 cells - 16 hour (AID 1224872)
In short: as §2

[13] = qHTS RealTime-Glo MT Cell Viability Assay in HepG2 cells - 8 hour (AID 1224873); also: nearly all actives have a fitted effect of over 55% in size
In short: as §4

[14] = qHTS RealTime-Glo MT Cell Viability Assay in HEK293 cells - 40 hour (AID 1224874); conditions: RealTime-Glo luminescence; max response: stronger effect = lower value; also: nearly all actives have a fitted effect of over 50% in size; also: potency is read from the fitted curve at half-maximal effect
In short: (§5)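 Luminescence, which tracks viable cell number through reduction of the prosubstrate to a NanoLuc substrate, was read over continuous 37 C culture. Cells (600/well) were premixed with reagent and rested 5 h before 23 nL of compound in DMSO was pinned.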

[15] = A CellTox Green Cytotoxicity Assay to monitor cytotoxicity in HEK293 cells - 24 hour (AID 1224875); also: nearly all actives have a fitted effect of over 45% in size
In short: as §3

[16] = A CellTox Green Cytotoxicity Assay to monitor cytotoxicity in HepG2 cells - 16 hour (AID 1224876); also: nearly all actives have a fitted effect of over 45% in size
In short: (§6)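 Real-time cytotoxicity: fluorescence of a cell-impermeant cyanine dye binding DNA of dead HepG2 cells, measured repeatedly (0–40 h) during compound exposure at 37 C. Cells seeded 600/well with reagent, dosed after 5 h.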

[17] = qHTS RealTime-Glo MT Cell Viability Assay in HepG2 cells - 32 hour (AID 1224877); also: nearly all actives have a fitted effect of over 55% in size
In short: as §1

[18] = A CellTox Green Cytotoxicity Assay to monitor cytotoxicity in HepG2 cells - 24 hour (AID 1224878); also: nearly all actives have a fitted effect of over 45% in size
In short: as §6

[19] = A CellTox Green Cytotoxicity Assay to monitor cytotoxicity in HepG2 cells - 40 hour (AID 1224879); also: nearly all actives have a fitted effect of over 40% in size
In short: as §6

[20] = qHTS RealTime-Glo MT Cell Viability Assay in HEK293 cells - 0 hour (AID 1224880)
In short: as §5

Q: What does the source list for `CCOc1ccc(NC(C)=O)cc1`?
A: Potency [1]: inactive; Potency [2]: inactive; outcome [3]: inactive; Potency [4]: inactive; Potency [5]: inactive; activity change, positive = activation ([6]; at 42.5 µM (top of the series)): 9.79% (inactive); activity change, positive = activation ([6]; at 92.4 µM (top of the series)): 9.07% (inactive) and -21.8% (inactive); Potency [7]: inactive; Potency [8]: inactive and 24.5 µM (active); Potency [9]: inactive; Potency [10]: inactive; Potency [11]: inactive; Potency [12]: inactive; Potency [13]: inactive; Potency [14]: 21.9 µM (active); max response [14]: 2.25% (inactive) and 1.74% (inactive); Potency [15]: inactive; Potency [16]: inactive; Potency [17]: inactive; Potency [18]: inactive; Potency [19]: inactive; Potency [20]: inactive

Q: Which Potency [1] does the source give for `CCCCCCCC(=O)OCC(COC(=O)CCCCCCC)OC(=O)CCCCCCC` here?
A: The Potency was “inactive”.

Q: And the Potency [2]?
A: The Potency was “inactive”.

Q: And the outcome [3]?
A: The outcome was “inactive”.

Q: What about the Potency [4] of the same molecule?
A: The Potency was “inactive”.

Q: And the Potency [7]?
A: The Potency was “inactive”.

Q: And the Potency [8]?
A: Its Potency is “inactive”.

Q: And the Potency [9]?
A: The Potency was “inactive”.

Q: What about the Potency [10] of the same molecule?
A: Its Potency is “inactive”.

Q: And the Potency [11]?
A: Its Potency is “inactive”.

Q: What about the Potency [12] of the same molecule?
A: The Potency was “inactive”.

Q: What about the Potency [13] of the same molecule?
A: The Potency was “inactive”.

Q: And the max response [14]?
A: Its max response is 4.45% (inactive) and -0.248% (inactive) and 1.22% (inactive).

Q: What about the Potency [15] of the same molecule?
A: Its Potency is “inactive”.

Q: And the Potency [16]?
A: Its Potency is “inactive”.

Q: What about the Potency [17] of the same molecule?
A: Its Potency is “inactive”.

Q: What about the Potency [18] of the same molecule?
A: The Potency was “inactive”.

Q: And the Potency [19]?
A: The Potency was “inactive”.

Q: And the Potency [20]?
A: Its Potency is “inactive”.

Q: What does the source list for `O=C(O)c1ccccc1`?
A: Potency [1]: inactive; Potency [2]: inactive; outcome [3]: inactive; Potency [4]: inactive; Potency [7]: inactive; Potency [8]: inactive; Potency [9]: inactive; Potency [10]: inactive; Potency [11]: inactive; Potency [12]: inactive; Potency [13]: inactive; Potency [15]: inactive; Potency [16]: inactive; Potency [17]: inactive; Potency [18]: inactive; Potency [19]: inactive; Potency [20]: inactive

Q: Which results are given for `COc1ccc2c(c1)c(CC(=O)O)c(C)n2C(=O)c1ccc(Cl)cc1`?
A: Potency [1]: inactive; Potency [2]: inactive; outcome [3]: inactive; Potency [4]: inactive; Potency [5]: 30.8 µM (active) and inactive; activity change, positive = activation ([6]; at 42.5 µM (top of the series)): -11.8% (inactive); activity change, positive = activation ([6]; at 92.4 µM (top of the series)): -34.2% (inactive) and -25.5% (inactive); Potency [7]: inactive; Potency [9]: inactive; Potency [10]: inactive; Potency [11]: inactive; Potency [12]: inactive; Potency [13]: inactive; max response [14]: -7.62% (inactive) and 0.0637% (inactive); Potency [15]: inactive; Potency [16]: inactive; Potency [17]: inactive; Potency [18]: inactive; Potency [19]: inactive; Potency [20]: inactive

Q: Which Potency [1] does the source give for `Oc1ccccc1` here?
A: The Potency was “inactive”.

Q: What about the Potency [2] of the same molecule?
A: Its Potency is “inactive”.

Q: And the outcome [3]?
A: Its outcome is “inactive”.

Q: And the Potency [4]?
A: The Potency was “inactive”.

Q: What about the Potency [7] of the same molecule?
A: Its Potency is “inactive”.

Q: And the Potency [8]?
A: The Potency was “inactive”.

Q: What about the Potency [9] of the same molecule?
A: Its Potency is “inactive”.

Q: And the Potency [10]?
A: Its Potency is “inactive”.

Q: What about the Potency [11] of the same molecule?
A: The Potency was “inactive”.

Q: What about the Potency [12] of the same molecule?
A: The Potency was “inactive”.

Q: What about the Potency [13] of the same molecule?
A: Its Potency is “inactive”.

Q: What about the max response [14] of the same molecule?
A: The max response was 1.54% (inactive) [middle of 5 runs].

Q: And the Potency [15]?
A: The Potency was “inactive”.

Q: And the Potency [16]?
A: Its Potency is “inactive”.

Q: And the Potency [17]?
A: The Potency was “inactive”.

Q: And the Potency [18]?
A: Its Potency is “inactive”.

Q: And the Potency [19]?
A: Its Potency is “inactive”.

Q: And the Potency [20]?
A: Its Potency is “inactive”.
